This note sets out measurements from the supplement of paper PMC6522484.

Assay [1] deals with DLD1. The assay can be described thus: cell viability (CellTiter-Glo) relative to plate median (fraction of plate median); higher = more viable cells. Conditions: 5 µM; treatment time 24 h; reporter: 7TFP. The essentials: (§1)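 On parallel plates, a Tecan F500 reader recorded either firefly luciferase or CellTiterGlo luminescence. The plates held colorectal cancer cells stably transduced with lentiviral TCF/Wnt firefly luciferase reporters (7TFP or TCF4/Wnt), seeded in 384-well format and treated 24 h later with library compounds at a final 5 µM for 24 h. Per-well signals were normalised to the plate median (webcellHTS2, additive, no log transformation), and two independent replicates were averaged.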
A general note: ATP-based viability assays read luminescence as a measure of living cells.

The subject of the next assay is HCT116. The assay is described as above. Conditions: 5 µM; treatment time 24 h; reporter: TCF4/Wnt. The essentials: as §1
Assay [2] concerns SW480. The assay is described as above. Conditions: 5 µM; treatment time 24 h; reporter: 7TFP. The essentials:
as §1

Assay [3] has as its system DLD1. The assay is described as follows: TCF/Wnt firefly luciferase reporter signal relative to plate median (fraction of plate median); higher = higher Wnt reporter signal. The note with it: 5 µM; treatment time 24 h; reporter: 7TFP. The essentials: as §1
On the technique in general: Reporter assays use an easily measured gene product as a stand-in for the process of interest.

Assay [4] deals with SW480. The description is as above. Conditions: 5 µM; treatment time 24 h; reporter: 7TFP. The method in brief: as §1

± gives the standard deviation of the averaged measurements.

With `Cc1cc(=O)n(-c2ccccc2)n1C`, the cell viability in the assay with DLD1 [1] came out at 1.03 ± 0.081; with HCT116, 0.94 ± 0.026; in the assay on SW480 [2], 1.01 ± 0.034. Moreover, the “TCF/Wnt firefly luciferase reporter signal” value in the assay with DLD1 [3] amounted to 1.11 ± 0.2; in the assay with SW480 [4] it was 1.075 ± 0.0071.

Take `Cn1c(=O)c2c(ncn2C)n(C)c1=O`: the cell viability amounted to 0.899 ± 0.05 in the assay with DLD1 [1], 0.953 ± 0.081 in the assay with HCT116 and 0.952 ± 0.0014 in the assay with SW480 [2]. Also, the “TCF/Wnt firefly luciferase reporter signal” value with DLD1 [3] was found to be 0.981 ± 0.11; in the assay with SW480 [4] it was 1.01 ± 0.04.

Take `N[C@@H](C=O)[C@@H](O[C@@H]1O[C@H](C(=O)O)[C@@H](O)[C@H](O)[C@H]1O)[C@@H](O)[C@H](O)CO`: the cell viability is 1.02 in the assay with DLD1 [1], 1.14 ± 0.22 with HCT116 and 1 ± 0.054 in the assay on SW480 [2]. Further, the figures for the “TCF/Wnt firefly luciferase reporter signal” value in the assay on DLD1 [3] and in the assay with SW480 [4] were 0.939 ± 0.029 and 1 ± 0.078, respectively.

Turning to `CCCCCC(C)N` (stereo not given), the cell viability was found to be 1.02 ± 0.066 in the assay with DLD1 [1], 1.09 ± 0.021 in the assay on HCT116 and 0.954 ± 0.0099 with SW480 [2]. The “TCF/Wnt firefly luciferase reporter signal” value in the assay on DLD1 [3] was determined as 1.14 ± 0.078; with SW480 [4], 1.08 ± 0.057.

With `CC(=O)O[C@]1(C)CC[C@@]23C[C@H]1C(C)(C)[C@@H]2CC[C@H]3C`, the cell viability in the assay with DLD1 [1] amounted to 0.986 ± 0.035; in the assay with HCT116, 0.918 ± 0.033; in the assay with SW480 [2] it was 1 ± 0.067. Further, the “TCF/Wnt firefly luciferase reporter signal” value with DLD1 [3] stood at 1.05 ± 0.086; with SW480 [4] it was 0.934 ± 0.017.

For the molecule `CN[C@H]1CC[C@@H](c2ccc(Cl)c(Cl)c2)c2ccccc21`, the cell viability with DLD1 [1] was 0.713 ± 0.26; in the assay on HCT116 it was 0.386 ± 0.052; with SW480 [2] it was 0.934 ± 0.22. In addition, the “TCF/Wnt firefly luciferase reporter signal” value is 0.796 ± 0.23 with DLD1 [3] and 0.675 ± 0.15 with SW480 [4].

Turning to `CC(C)=CCc1c(O)cc2occ(-c3ccc4c(c3)OCO4)c(=O)c2c1O`, the cell viability in the assay with DLD1 [1] came to 1 ± 0.12; with HCT116, 1.05 ± 0.071; with SW480 [2], 0.972 ± 0.018. Besides, the “TCF/Wnt firefly luciferase reporter signal” value stood at 1.02 ± 0.1 in the assay on DLD1 [3] and 0.902 ± 0.45 in the assay with SW480 [4].

As for `C[C@@H]1CC2C3C[C@H](F)C4=CC(=O)C=C[C@]4(C)[C@@]3(F)[C@@H](O)C[C@]2(C)[C@@]1(O)C(=O)COC(=O)C(C)(C)C` (stereo not given in full), the figures for the cell viability in the assay on DLD1 [1], in the assay with HCT116 and in the assay on SW480 [2] were 1.01 ± 0.021, 0.925 ± 0.039 and 1 ± 0.025, respectively. Also, the “TCF/Wnt firefly luciferase reporter signal” value with DLD1 [3] was found to be 1.16 ± 0.064; in the assay on SW480 [4], 1.085 ± 0.0071.

For `Cc1cc(C(C)(C)C)cc(C)c1CC1=NCCN1`, the cell viability in the assay with DLD1 [1] worked out at 1.095 ± 0.0071; in the assay with HCT116, 1.06 ± 0.035; in the assay on SW480 [2], 1.07 ± 0.057. The “TCF/Wnt firefly luciferase reporter signal” value with DLD1 [3] stood at 0.9565 ± 0.0064; in the assay with SW480 [4], 0.991 ± 0.098.

As for `O=C(Oc1ccccc1C(=O)O)c1ccccc1O`, the values for the cell viability in the assay on DLD1 [1], with HCT116 and in the assay on SW480 [2] were 1.02 ± 0.014, 0.961 ± 0.054 and 1.03 ± 0.014, respectively. Also, the “TCF/Wnt firefly luciferase reporter signal” value in the assay on DLD1 [3] was found to be 1.06 ± 0.14; in the assay with SW480 [4], 1.02 ± 0.18.

As for `COC(=O)[C@@H]1OC(=O)C2OC23[C@@]1(C)CCC1[C@]2(C)C(C[C@H](O)[C@]13C)C(C)(C)[C@H](OC(C)=O)C[C@@H]2OC(C)=O` (stereo partly drawn) [7beta-HYDROXY-7-DESACETOXYKHIVORINIC ACID, METHYL ESTER], the figures for the cell viability with DLD1 [1], with HCT116 and with SW480 [2] were 1.01 ± 0.095, 1.065 ± 0.0071 and 1.05, respectively. In addition, the “TCF/Wnt firefly luciferase reporter signal” value is 1.11 ± 0.18 in the assay on DLD1 [3] and 1.03 ± 0.042 in the assay on SW480 [4].

As for `CCn1cc(C(=O)O)c(=O)c2cnc(N3CCNCC3)nc21`, the cell viability in the assay on DLD1 [1] was determined as 0.976 ± 0.049; in the assay with HCT116 it was 0.943 ± 0.12; with SW480 [2] it was 1 ± 0.025. For the same molecule, the “TCF/Wnt firefly luciferase reporter signal” value in the assay on DLD1 [3] was determined as 0.891 ± 0.21; in the assay on SW480 [4], 0.98 ± 0.13.

For `COc1ccc(-c2cc(=O)c3c(O)c(OC)c(O[C@@H]4O[C@H](CO[C@@H]5O[C@@H](C)[C@H](O)[C@@H](O)[C@H]5O)[C@@H](O)[C@H](O)[C@H]4O)cc3o2)cc1`, the results for the cell viability in the assay on DLD1 [1], in the assay with HCT116 and in the assay on SW480 [2] were 0.933 ± 0.087, 0.951 ± 0.056 and 0.897 ± 0.056, respectively. For the same molecule, the “TCF/Wnt firefly luciferase reporter signal” value was 1.07 ± 0.035 in the assay on DLD1 [3] and 1.08 ± 0.021 in the assay on SW480 [4].

As for `C[C@H]1O[C@@H](O[C@H]2[C@@H](O)C[C@H](O[C@H]3[C@@H](O)C[C@H](O[C@H]4CC[C@@]5(C)[C@H](CC[C@@H]6[C@@H]5CC[C@]5(C)[C@@H](C7=CC(=O)OC7)CC[C@]65O)C4)O[C@@H]3C)O[C@@H]2C)C[C@H](O)[C@@H]1O`, the cell viability in the assay with DLD1 [1] is 0.706 ± 0.19; in the assay on HCT116, 0.33 ± 0.2; in the assay on SW480 [2] it was 0.774 ± 0.052. For the same molecule, the “TCF/Wnt firefly luciferase reporter signal” value came out at 0.157 ± 0.14 with DLD1 [3] and 0.32 ± 0.11 with SW480 [4].
